PubChem BioAssay (NCATS)
The source made the active and inactive calls. Calls follow the shape of the dose curve; as a rule, active = well fitted cell-killing curve with a large enough effect; inconclusive = small, poorly fitted or top-dose-only effect; inactive = flat fitted curve, though single readings scatter.

Assay: Cell Viability - LYMP1-002 - Assay at 24 hr (AID 993)
Conditions: LYMP1-002 lymphoblastoid cells viability; series mostly up to 92.2 µM
Excerpt: NIH Chemical Genomics Center [NCGC]
NIH Molecular Libraries Screening Centers Network [MLSCN]
National Institutes of Environmental Health Sciences [NIEHS]
National Toxicology Program [NTP]
We have developed a 1536-well cell-based assay for quantitative high throughput screening (qHTS) against a number of cell lines to determine in vitro cytotoxicity of small molecules. This particular assay uses a human lymphoblastoid cell line (LYMP1-002) purchased from Coriell Institute for Medical Research.
NCGC Assay Protocol Summary:
The CellTiter-Glo luminescent cell viability assay (Promega) is a homogeneous method to measure the number of viable cells in culture. The end point readout of this assay is based on quantitation of intracellular ATP, an indicator of metabolic activity, using the luciferase reaction. Luciferase catalyzes the oxidation of beetle Luciferin to oxyluciferin and light in the presence of ATP. The luminescent signal is proportional to amount of ATP present.
Using the CellTiter-Glo luminescent cell viability assay, the amount of cellular ATP was measured in the lymphoblastoid cell line with complete culture medium following compound treatment for 24 hours. The assay was performed in opaque white Kalypsys 1536-well plates. In the screen, tetraoctylammonium bromide was used as positive control. Library compounds were measured for their ability to cause acute toxicity in the cell line, as reflected by a decrease in intracellular ATP levels, in a concentration-dependent manner. […] AC50 values were determined from concentration-response data modeled with the standard Hill equation.
qHTS protocol for CellTiter Glo lymphoblastoid cellular assay
[Step] [Parameter] [Value] [Description]
1. Reagent; 5 uL; 2500 lymphoblastoid cells/well
2. Time; 5 hr; 37 C incubation
4. Controls; 23 nL; Tetraoctylammonium bromide 6.4pM to 92 uM
5. Time; 24 hr; 37 C incubation
6. Reagent; 5 uL; CellTiter Glo reagent
7. Time; 30 min; Room Temperature
8. Detection; Luminescence; Viewlux plate reader
Keywords: cell viability, cytotoxicity, lymphoblastoid cell line, luminescence, NTPHTS, NTPHTS_NCGC, NIEHS, DSSTox, MLSMR, MLSCN, NIH Roadmap, qHTS, NCGC

SMILES	outcome
Cc1cn([C@H]2C[C@H](N=[N+]=[N-])[C@@H](CO)O2)c(=O)[nH]c1=O	inactive
Cn1c(=O)c2[nH]cnc2n(C)c1=O	inactive
O=c1c(-c2ccc(O)cc2)coc2cc(O)cc(O)c12	inactive
Nc1ccn([C@H]2CC[C@@H](CO)O2)c(=O)n1	inactive
O=c1[nH]cc(F)c(=O)[nH]1	inactive
CC(C)C(=O)Nc1ccc([N+](=O)[O-])c(C(F)(F)F)c1	inactive
NCCS(=O)(=O)O	inactive
Cn1c(=O)c2c(ncn2C)n(C)c1=O	inactive
COc1ccc2[nH]cc(CCNC(C)=O)c2c1	inactive
Clc1ccc(C(c2ccccc2Cl)C(Cl)Cl)cc1 (stereo not given)	inactive
Nc1c2c(nc3ccccc13)CCCC2	inactive
Cc1ccc(-c2cc(C(F)(F)F)nn2-c2ccc(S(N)(=O)=O)cc2)cc1	inactive
CCC1(c2ccccc2)C(=O)NCNC1=O	inactive
Cc1cn([C@H]2C=C[C@@H](CO)O2)c(=O)[nH]c1=O	inactive
CC(C)NCC(O)c1ccc(O)c(O)c1 (stereo not given)	inactive
COc1ccc(CCN(C)CCCC(C#N)(c2ccc(OC)c(OC)c2)C(C)C)cc1OC (stereo not given)	inactive
N[C@@H](Cc1c[nH]c2ccc(O)cc12)C(=O)O	inactive
COc1ccc2c(c1)c(CC(=O)O)c(C)n2C(=O)c1ccc(Cl)cc1	inactive
CC(COc1ccccc1)N(CCCl)Cc1ccccc1 (stereo not given)	inactive
NS(=O)(=O)c1cc2c(cc1Cl)NCNS2(=O)=O	inactive
